Test results reported in the antibiotic and cytotoxicity screens of Wong et al. (2023).
The campaign covered roughly 39,000 compounds. About 3,300 (8.5%) were called active. This excerpt belongs to a sample that is enriched for actives.

Each molecule was assayed on HepG2 (assay: cytotoxicity call (relative viability < 0.9)). Settings: 10 µM.

SMILES | cytotoxicity call
C[C@@H]1CN([C@H](C)CO)C(=O)c2cc(NS(=O)(=O)c3cccs3)ccc2O[C@H]1CN(C)S(=O)(=O)c1cccs1 | active
C[C@@H]1CN([C@@H](C)CO)C(=O)c2ccccc2-c2ccccc2CO[C@@H]1CN(C)Cc1cccc(C(F)(F)F)c1 | inactive
C[C@@H]1CN([C@@H](C)CO)C(=O)c2cc(NC(=O)Nc3ccc(C(F)(F)F)cc3)ccc2O[C@H]1CN(C)CC1CCCCC1 | active
C[C@H](CO)N1C[C@H](C)[C@H](CN(C)S(=O)(=O)c2cn(C)cn2)Oc2ccc(NC(=O)Nc3ccc4c(c3)OCO4)cc2C1=O | inactive
COc1ccc(CN(C)C[C@H]2OCCCC[C@H](C)Oc3ccc(NS(=O)(=O)c4ccc(F)cc4)cc3C(=O)N([C@H](C)CO)C[C@@H]2C)cc1 | inactive
C[C@@H]1CN([C@H](C)CO)C(=O)c2cc(-c3cncnc3)cnc2O[C@@H]1CN(C)C(=O)CN1CCOCC1 | inactive
COC(=O)CNC(=O)c1ccc(S(=O)(=O)N2CCOCC2)cc1 | inactive
C[C@@H]1CN([C@H](C)CO)C(=O)CCCn2nncc2CO[C@H]1CN(C)S(=O)(=O)c1ccccc1C#N | inactive
C[C@H](CO)N1C[C@H](C)[C@H](CN(C)S(=O)(=O)c2ccccc2)Oc2c(NS(=O)(=O)c3cccs3)cccc2C1=O | inactive
C[C@@H]1CN([C@H](C)CO)S(=O)(=O)c2ccc(C#CCC3CCCC3)cc2O[C@H]1CN(C)C(=O)CN(C)C | inactive
C[C@@H]1CN([C@H](C)CO)C(=O)c2cccc(NC(=O)NC3CCCCC3)c2O[C@H]1CN(C)Cc1ccc(-c2ccccc2)cc1 | inactive
C[C@@H]1CCCCO[C@@H](CN(C)C(=O)Nc2ccc(C(F)(F)F)cc2)[C@H](C)CN([C@@H](C)CO)C(=O)c2cc(NS(=O)(=O)c3cccs3)ccc2O1 | inactive
C[C@@H]1CCCCO[C@H](CN(C)Cc2ccc(C(F)(F)F)cc2)[C@H](C)CN([C@@H](C)CO)C(=O)c2cc(NC(=O)Nc3ccc(F)cc3)ccc2O1 | active
C[C@@H]1CCCCO[C@@H](CN(C)Cc2ccc(C(F)(F)F)cc2)[C@H](C)CN([C@@H](C)CO)C(=O)c2cc(NC(=O)Nc3ccc4c(c3)OCO4)ccc2O1 | active
CN1C(=O)c2cc(NC(=O)c3ccc(F)c(F)c3)ccc2OC[C@H]2O[C@H](CC(=O)N3CCOCC3)CC[C@H]21 | inactive
C[C@@H]1CN([C@H](C)CO)C(=O)c2cc(NC(=O)NC3CCCCC3)ccc2O[C@@H]1CN(C)Cc1ccc(C(=O)Nc2ccccc2N)cc1 | inactive
COc1ccc(S(=O)(=O)Nc2cccc3c2O[C@H](CN(C)S(=O)(=O)c2ccccc2)[C@@H](C)CN([C@@H](C)CO)C3=O)cc1 | inactive
C[C@H](CO)N1C[C@H](C)[C@H](CN(C)C(=O)Nc2ccc(F)cc2)OCCCC[C@H](C)Oc2ccc(NC(=O)C3CCCC3)cc2C1=O | inactive
C[C@H](CO)N1C[C@H](C)[C@@H](CN(C)C(=O)C2CCCCC2)OCCCC[C@H](C)Oc2ccc(NC(=O)Nc3ccc(C(F)(F)F)cc3)cc2C1=O | inactive
Cc1cc(C(=O)Nc2cccc3c2O[C@H](CN(C)Cc2ccccc2)[C@H](C)CN([C@@H](C)CO)C3=O)n(C)n1 | inactive
COc1ccc([Si](C)(C)[C@@H]2[C@@H](CCO)O[C@]3(C(=O)N(Cc4ccc(N5C(=O)c6cccc7cccc5c67)cc4)c4ccccc43)[C@H]2C)cc1 | active

SMILES | cytotoxicity call
C[C@H]1CN([C@@H](C)CO)C(=O)c2cc(NC(=O)Cc3cn(C)c4ccccc34)ccc2O[C@@H]1CN(C)S(C)(=O)=O | inactive
CCOc1ccc(Cc2nccc3cc(OCC)c(OCC)cc23)cc1OCC.Cl | active
Cc1ccc(S(=O)(=O)N(C)C[C@@H]2Oc3ncc(Br)cc3C(=O)N([C@H](C)CO)C[C@@H]2C)cc1 | inactive
COc1ccc(CN(C)C[C@H]2OCCCC[C@@H](C)Oc3ccc(NC(=O)c4ccccc4)cc3C(=O)N([C@@H](C)CO)C[C@H]2C)cc1 | inactive
O=C(CCc1ccc(O)cc1)c1c(O)c([C@@H]2O[C@H](CO)[C@@H](O)[C@H](O)[C@H]2O)c(O)c([C@@H]2O[C@H](CO)[C@@H](O)[C@H](O)[C@H]2O)c1O | inactive
O=C(Nc1ccc(-c2nc3cc(NC(=O)c4ccccc4[N+](=O)[O-])ccc3o2)cc1)c1ccccc1[N+](=O)[O-] | active
C[C@H](CO)N1C[C@H](C)[C@H](CN(C)Cc2cccc(C(F)(F)F)c2)Oc2ncc(-c3ccccc3)cc2C1=O | inactive
Cc1ccc(S(=O)(=O)N2C[C@H](O)COC[C@H]3O[C@@H](CC(=O)N[C@H]4CCN(Cc5ccccc5)C4)CC[C@@H]32)cc1 | inactive
C[C@@H]1CN([C@H](C)CO)C(=O)c2c(c3ccccc3n2C)-c2ccccc2CO[C@H]1CN(C)Cc1ccccc1 | active
C[C@H]1CCCCO[C@@H](CN(C)C(=O)c2ccccc2)[C@@H](C)CN([C@@H](C)CO)C(=O)c2cc(NC(=O)Nc3ccc(C(F)(F)F)cc3)ccc2O1 | inactive
COc1ccc(NC(=O)Nc2ccc3c(c2)C(=O)N([C@@H](C)CO)C[C@@H](C)[C@H](CN(C)Cc2ccc(Cl)c(Cl)c2)O3)cc1 | inactive
O=C(C[C@H]1CC[C@H]2[C@@H](COC[C@H](O)CN2C(=O)c2ccncc2)O1)NC1CCC1 | inactive
C[C@H]1CN([C@@H](C)CO)C(=O)c2cccc(NC(=O)c3ccncc3)c2O[C@H]1CN(C)Cc1ccncc1 | inactive
C[C@@H]1CN([C@@H](C)CO)C(=O)c2cc(NS(=O)(=O)c3ccccc3)ccc2O[C@@H](C)CCCCO[C@H]1CN(C)Cc1ccccc1 | inactive
C[C@@H]1CN([C@@H](C)CO)C(=O)c2cc(NC(=O)Nc3ccc(C(F)(F)F)cc3)ccc2O[C@H]1CN(C)S(=O)(=O)c1ccc(Cl)cc1 | active
C[C@@H]1CCCCO[C@H](CN(C)S(=O)(=O)c2ccc(Cl)cc2)[C@@H](C)CN([C@@H](C)CO)C(=O)c2cc(NS(=O)(=O)c3ccccc3)ccc2O1 | inactive
C[C@H](CO)N1C[C@H](C)[C@@H](CN(C)C(=O)Nc2ccc(C(F)(F)F)cc2)Oc2ccc(NC(=O)Nc3ccc(C(F)(F)F)cc3)cc2C1=O | active
COc1ccc(N(C(=O)CCl)[C@@H](C(=O)NCCc2ccccc2)c2ccc(Cl)s2)cc1Cl | active
C[C@H](CO)N1C[C@H](C)[C@H](CN(C)Cc2ccc(-c3ccccc3)cc2)Oc2ccc(NC(=O)Nc3ccc(C(F)(F)F)cc3)cc2C1=O | active
C[C@H](CO)N1C[C@H](C)[C@@H](CN(C)Cc2ccc(C(F)(F)F)cc2)Oc2c(NS(=O)(=O)c3ccc(Cl)cc3)cccc2C1=O | inactive
